Measurements: PubChem BioAssay (NCI)
Compounds without any hit were thinned out: in the full panel of roughly 83,000, 20% have a hit.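 Single-concentration screen, 48 h exposure, 96-well plates. Endpoint: percent growth. Below 10 = active.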 Calls of active or inactive are those of the source.

Test system: NCI/ADR-RES ovarian
Test: NCI-60 one-dose screen, 48 h (100 = growth as untreated, 0 = no growth, -100 = all killed)
Details: 10 µM unless noted

Row | SMILES | growth
1 | NC(N)=Nc1ccc(Oc2cccc(NC(N)=Nc3ccc(Br)c(C(F)(F)F)c3)c2)cc1 | 96.8% (inactive)
2 | CN(Cc1ccccc1)S(=O)(=O)/N=C1\NC(=O)NC1=C(Cl)Cl | 81.5% (inactive)
3 | COc1ccc(S(=O)(=O)NCCCNc2nccc(-c3[nH]c(-c4ccccc4)nc3-c3ccc(Cl)c(O)c3)n2)cc1 | 103% (inactive)
4 | O=C(CN1CCN(c2cc(=O)n(-c3ccccc3)c3ccccc23)CC1)Nc1nc(-c2ccc(Cl)cc2)cs1 | 54.9% (inactive)
5 | CC(=O)c1nnn(-c2c(C(=O)n3nc(C)cc3C)sc(=S)n2-c2ccccc2)c1C | 111% (inactive)
6 | O=C1[C@H]2Cc3c([nH]c4ccccc34)[C@@H](c3ccc(Br)cc3)N2C(=O)CN1C1CCN(CC2CCCCC2)CC1 | -83.8% (active)
7 | NS(=O)(=O)c1ccc(Nc2nc(Nc3ccccc3)nc3nnc(SCC(=O)NC4CCCCC4)n23)cc1 | 112% (inactive)
8 | Cn1ccnc1C(=O)/C=C/C=C/c1ccc(C(=O)Nc2ccc(F)cc2)cc1 | 26.7% (inactive)
9 | O=C1[C@H]2Cc3c([nH]c4ccccc34)[C@@H](c3ccc(Cl)cc3)N2C(=O)CN1C1CCN(Cc2ccccc2)CC1 | 51.3% (inactive)
10 | NC(N)=Nc1ccc(Oc2cccc(Nc3ccc(Br)c(C(F)(F)F)c3)c2)cn1 | 55.7% (inactive)
11 | CCn1c2ccccc2c2cc(-n3nncc3-c3ccccc3)ccc21 | 6.13% (active)
12 | CN1CCN(Cc2ccc(NC(=O)c3cncc(C#Cc4cnc5ccc(OCC(C)(C)O)nn45)c3)cc2C(F)(F)F)CC1 | 33.9% (inactive)
13 | Cc1ccc(-n2c(/C=C3\C(=O)Nc4ccccc43)ccc2CO)cc1 | 55.7% (inactive)
14 | Cc1c(F)cc(C(N)=O)cc1NCC(=O)Nc1ccc([N+](=O)[O-])cc1 | 96.6% (inactive)
15 | CCOC(=O)c1c(N)c(C#N)cn1-c1cc(OC)c(OC)c(OC)c1 | 110% (inactive)
16 | O=c1[nH]c(Sc2sc3ccc(Cl)cc3c2CBr)nc(=S)[nH]1 | 65.3% (inactive)
17 | CC(=O)c1ccc(Nc2nc(SCC(C)C)nc(-c3ccccc3)c2C#N)cc1 | 89.1% (inactive)
18 | CS(=O)(=O)c1ncc(-c2ccccc2)cn1 | 103% (inactive)
19 | CNC(=O)c1c(NC(=O)c2ccccc2C(F)(F)F)sc2c1CCC(=O)C2 | 28.1% (inactive)
20 | NC(N)=Nc1ccc(Nc2cccc(Oc3ccc(Cl)c(C(F)(F)F)c3)c2)cn1 | 80.5% (inactive)
21 | CC(C)c1ccc(NCc2cn(-c3ccc(C(=O)O)cc3)nc2-c2cc(C(F)(F)F)cc(C(F)(F)F)c2)cc1 | 82.8% (inactive)
22 | COc1cc2nc(Cl)nc(Nc3cccc(C4=Nc5c(N)nc(N)nc5NC(c5ccccc5)C4)c3)c2cc1OC (stereo unspecified) | 94.1% (inactive)
23 | O=C(CCn1c[n+](CC(=O)c2ccc(F)cc2)c2ccccc21)Nc1cccc2cccnc12 | 96.5% (inactive)
24 | COc1cc(-c2nc(-c3ccccc3)[nH]c2-c2ccnc(NCCCNS(=O)(=O)c3cccc(F)c3)n2)ccc1Cl | 31.9% (inactive)
25 | N#Cc1c(NC(=O)c2cccc(C(F)(F)F)c2F)sc2c1CCC(=O)C2 | -3.6% (active)
26 | COC[C@]12CCC(C)(C)C[C@H]1C1=CC[C@@H]3[C@@]4(C)CCCNC(C)(C)[C@@H]4CC[C@@]3(C)[C@]1(C)CC2 | -88% (active)
